± gives the standard deviation of the averaged measurements. Over roughly 25,000 sequences, “ln(normalized median fluorescence intensity)” has its median near 10; the highest 2% begin near 12. The sample holds the highest values, similar sequences and a random draw of the others, so the mix is not that of the screen.
Tested on: PfAP2-G AP2 domain (GST-tagged)
Assay: gcPBM binding intensity (ln(normalized median fluorescence intensity)); higher = stronger DNA binding
How it was run: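 GST-tagged P. falciparum DNA-binding domains produced in E. coli were incubated for 1 h on an Agilent 4 × 180k array of primer-extended double-stranded 36-bp intergenic genomic probes with negative controls. Binding intensity is the highest Masliner-normalised natural-log median intensity across replicate spots of either probe orientation, with bound protein detected by Alexa488 anti-GST antibody at 488 nm.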

Sequence | gcPBM binding intensity (ln)
CAAGGAACCAGACACACACACATAAATGTATATATA [CACACA_site752] | 10.1 ± 0.18
TTATTCATTTCGAAAAGTACAAATTCTGTTTATTAT [XGTACX_site6892] | 11.1 ± 0.71
TTTCATGTTTTAAAGTGTACATAAATATATTATATG [XGTACX_site3367] | 11.5 ± 0.89
AGAAAATATACAAAACGTACTTATATATTATATCTA [XGTACX_site3104] | 10.9 ± 0.69
TAGTATTAAAATATTTGTACTTATATGTATTATATA [XGTACX_site538] | 11 ± 0.69
AATATATACATATATGTACACACATTACAGATGTAC [CACACA_site8227] | 11.5 ± 0.73
TGGTTAATATGTGAAAGTACATATTATATTAAAATG [XGTACX_site2636] | 11.1 ± 0.58
AAACGATTACTGTGTACACACATAGTTATAAACATA [CACACA_site5195] | 11.5 ± 0.72
TAAAATTTTTTATTCACACAAATATAGTTATATATA [CACACA_site5348] | 9.81 ± 0.16
TAGTTAATATGAAAAAGTACACGTTTCAGTGAAAGT [XGTACX_site7402] | 11.7 ± 1
TATATATATATATATACACACATTTTTAATGATAAA [CACACA_site2695] | 10.1 ± 0.37
AAATAAAAGTTCACCTGTACACACATATATATATGT [XGTACX_site3513] | 11.5 ± 0.66
GTTTTAAAACAAATATGTACACATAATATAGGAAAG [XGTACX_site1803] | 11.7 ± 0.82
ATTCTTTTATTTAGTAGTACATTTGTATTTTATTCA [XGTACX_site5790] | 11.5 ± 0.95
TATATTTATATAATATGTACATATTTTTTAATATTT [XGTACX_site3834] | 11.2 ± 0.72
ATATGTTTTAAGTGTACACATATAATGTATTTTGTT [CACACA_site4929] | 11.6 ± 0.9
TAAAGGTAGATATATTGTACATACACACCTATATAA [XGTACX_site6865] | 10.9 ± 0.45
TGTACAAATATGTACACACACACATATATATATATA [CACACA_site584] | 11.4 ± 0.91
AAAAAAAAAATGTGCACACGCGTACACCCAAAAAAA [CACACA_site5149] | 11.7 ± 0.99
TGTCTTTAAATTTCTCAACACACAGTTATAAAAAAT [CACACA_site8930] | 9.94 ± 0.099
TTTTTTATTACTTTGTGTACTTACACAGAACCTTAT [XGTACX_site6038] | 11.5 ± 0.88

Sequence | gcPBM binding intensity (ln)
TTAAAATTAAAATACGTACACACCTTATCTTTTTGG [CACACA_site7982] | 11.6 ± 0.81
AATAAATTCATGAATTGTACGTAATGATAACATGAA [XGTACX_site2591] | 11.3 ± 0.75
AACAGATAAAAGGGTACACACATATATACCTGTACA [CACACA_site4285] | 11.7 ± 0.99
AATGTGCACACGCGTACACACAAAAAAAGAAAAAAA [CACACA_site7031] | 11.7 ± 1.1
TATATACAAATATGTACACACATTACAGATGTACAT [CACACA_site6586] | 11.8 ± 0.82
ATGTATGTAATAAAAAGTACATATGTTCATAATAAA [XGTACX_site842] | 11.4 ± 0.57
TTTATATGTATGAAGTGTACACATATATTGTATTTT [XGTACX_site5731] | 11.6 ± 0.82
ATATATATATATATATGTACACATAAAAAGAAAGAA [XGTACX_site1603] | 11.7 ± 1.1
TTCTTTTTAAATTACACACACATATAAATATGTATA [CACACA_site7618] | 10.04 ± 0.071
TTTTTTTTTTTTTTTACACACATTTGAATAACTTTA [CACACA_site6810] | 9.75 ± 0.34
TTTTTTTTTTTGTGAGTGCACGTATGAAGAGAAAAA | 10.9 ± 0.8
TATATACATATATGTACACACATTACAGATGTACAT [CACACA_site966] | 11.7 ± 0.93
AAAAATATAATATAATGTACACATAAACAAAAAAAA [XGTACX_site3658] | 11.4 ± 0.84
AACAGATAAAAGGGTACACACATATATACATGTACA [CACACA_site225] | 11.6 ± 0.88
TTATAATAATATAATACATGCATATATATTTAAATA [TGCATGCA_site903] | 9.62 ± 0.12
TCCTAATGCTACCACACACACAAAAACAAATAATAA [CACACA_site2610] | 10.5 ± 0.57
TATTTTGAAAATAAAAGTACAAATTTTATATTTAAA [XGTACX_site3238] | 11.1 ± 0.83
TACCTAATATGTTATACACACATTAGAAGTACATAT [CACACA_site5375] | 11.6 ± 1.1
GAAAAAAGAAAAAAAAGTACATATATTTAATAAGAC [XGTACX_site6912] | 11.4 ± 0.86
AATTTATGTTTTAAAAGTACTTTTCTAATTTATAAA [XGTACX_site1593] | 11.1 ± 0.72
TTTTATTTTTTAGTAGTACACACTTTTTGTACCTTT [CACACA_site599] | 11.8 ± 1

Sequence | gcPBM binding intensity (ln)
TAAAAATGGGAGGGGTGTACTACACAATAAAATTAT [XGTACX_site5641] | 11.6 ± 0.95
TTTCATAACAAAAAAGTGCAAAATAGCACGAACATT [GTGCAC_site9703] | 10.3 ± 0.16
CATCCACAAATATGTACACACATATATAAATATGTA [CACACA_site7407] | 11.4 ± 0.93
AAATGTAATATAAATAGTACATATTAAATAAAATTA [XGTACX_site6917] | 11.1 ± 0.88
TAACTACTAGAAAAAACACACAAAAAGTAAATATAT [CACACA_site2740] | 10.045 ± 0.007
TTTTAATGATATATGAGTACACATTGTTTTTTATAA [XGTACX_site1072] | 11.6 ± 1
AATAAATATAGGTACACACACAAATATGTACATATC [CACACA_site6976] | 11.7 ± 0.92
AATAATGTATGAAATAAACACACAAGTAAGTACATA [CACACA_site8776] | 11.7 ± 0.91
TGTTTACACTTTTTTTGTACACATAATTTTATTTGA [XGTACX_site3760] | 11.3 ± 0.81
ATTTTTATTTTTTTTGTGCACATTTTCATTTTCTAT [GTGCAC_site9580] | 10.54 ± 0.085
AAAAACGATTAATGTGTACACACATAGTTATAAACA [CACACA_site8659] | 11.7 ± 1.2
ATAGTTATTTTATAGCGTACACAATAAATATATAAA [XGTACX_site4445] | 11.7 ± 1.1
ATATGAAAGGTGTACACACGCACACCCAAAAAAATA [CACACA_site2911] | 11.7 ± 0.95
ACAAGATGATGGAAATGTACATAAAAAGAATCATAT [XGTACX_site8682] | 11.2 ± 0.63
ATATATATATATATATGTACATATATTTTTATTTAT [XGTACX_site3508] | 11.2 ± 0.76
ATAATTTCAATATTTAATATCATATATATATATTTT [GTGCAC_negctrl_site713] | 9.56 ± 0.13
AATAAAAATAATGAATGTACATATATATATACAATA [XGTACX_site3342] | 10.9 ± 0.4
AAAATCTAGGTATTTATACACACTAATATAATATAC [CACACA_site8108] | 10.2 ± 0.28
ATTTTATATATGTGTTGTACGGTGAACATTTTGATA [XGTACX_site6538] | 10.8 ± 0.58
TTTTCATTTTTTTTTTTTTTTTTTTTTCTTTTTTTT [CACACA_negctrl_site1312] | 9.52 ± 0.099
TTATATTTTTTAATTACACACAATTTTTATAAATAT [CACACA_site4148] | 9.985 ± 0.021

From the supplement of paper PMC11417369
